Data taken from PubChem BioAssay AID485364 (National Center for Advancing Translational Sciences (NCATS), 2010).
In all, about 360,000 compounds went through this assay and about 11,000 (3.1%) were called active. Another 4% or so got no clear call; they are omitted. The full list was thinned out, with actives kept by preference. Values without a mark were called inactive. The call rests on the fitted dose curve; in most records, active means well fitted inhibition curve with a large enough effect; inconclusive means small, poorly fitted or top-dose-only effect; inactive means no such curve, though single readings can be large or run the other way.

Molecular target: Schistosoma mansoni thioredoxin glutathione reductase (TGR) (UniProt Q962Y6)
Assay: qHTS Assay for the Inhibitors of Schistosoma Mansoni Peroxiredoxins; further: nearly all actives have a fitted effect of over 60% in size
Details: purified TGR, DTNB reduction, TNB absorbance 405 nm; series mostly up to 114 µM; activity change, negative = inhibition: at the top concentration
Source text: Schistosomiasis is a major neglected tropical disease that currently affects over 200 million. It is caused by different species of flatworms, such as Schistosoma mansoni. Over the last century, drugs to treat the disease have evolved from potassium antimonyl tartrate, artemisinin, oxamniquine, to praziquantel, with praziquantel remaining the universally-used single drug of choice over the past three decades. However, transmission rates have changed little with praziquantel, and there is evidence for the development of drug resistant parasites. Because there is currently no suitable alternative therapy available, there is an urgent need to identify new targets and drugs for schistosomiasis treatment. Thioredoxin glutathione reductase (TGR), one uniquely positioned S. mansoni enzyme, has been identified as a major component of the worms' distinct and compressed antioxidant "firewall". TGR is a multifunctional enzyme that catalyzes the interconversion between reduced and oxidized forms of both glutathione (GSH) and thioredoxins, thus making it an attractive new antiparasitic target. Recently, a quantitative high-throughput screen of the NIH Molecular Libraries Small Molecule Repository (MLSMR, ~71K at the time of the screen in 2007) was performed using an assay that targeted both TGR and peroxiredoxin2 (Prx2, an H2O2-reducing enzymatic component of the S. mansoni redox "firewall") by following the decrease of NADPH fluorescence. […] Additional mechanistic link between exogenous NO donation and parasitic injury for the oxadiazole-2-oxide class of compounds was also expanded and better defined. Although the screen addressed both TGR and Prx2, the assay required post-screen target deconvolution for further characterization of the actives. In addition, the fluorescence assay was also subject to fluorescence interference from compound library members. We have developed a 1536-well-based kinetic HTS assay to address TGR alone. The assay followed the reduction of 5, 5'-dithiobis (2-nitrobenzoic acid) (DTNB) (Ellman's reagent) by NADPH and measured the increase in absorbance at 412 nm of the reaction product, TNB. […] This assay format can be used to screen the current MLSMR collection (with >300K compounds available) to find novel TGR inhibitors. Furoxan is a good choice to serve as a positive control in the primary HTS assay.
Three microliters of reagents (100 uM NADPH and 20 nM TGR or 100 uM NADPH as no-enzyme control) were dispensed into 1,536-well black clear-bottomed plates. Compounds (23 nL) were transferred via Kalypsys pin tool equipped with 1536-pin array (10 nL slotted pins, V&P Scientific, San Diego, CA). The plates were then be incubated for 15 min at room temperature, and 1 uL aliquot of 500 uM NADPH were added, immediately followed by a 1 uL aliquot of 15 mM DTNB to start the reaction. The plate was transferred to a ViewLux high-throughput CCD imager (Perkin-Elmer, Wellesley, MA) where kinetic measurements of the TNB absorbance were acquired using a 405 excitation filter. Throughout the screen, reagent bottles and all liquid lines were made light-tight to minimize reagent degradation. All screening operations were performed on a fully integrated robotic system (Kalypsys, San Diego, CA) containing one RX-130 and two RX-90 anthropomorphic robotic arms (Staubli, Duncan, SC). Library plates were screened starting from the lowest and proceeding to the highest concentration, and a "double-dipping" step of the highest concentration was required to access higher concentrations of compounds. Vehicle-only plates, with DMSO being pin-transferred to the entire column 5-48 compound area, were inserted uniformly at the beginning and the end of each library in order to monitor for and record any shifts in the background, which can be affected by reagent dispensers or loss in enzyme activity overtime. […]
On the % scale 0 is the no-effect control and ±100 the full control effect; potency means the concentration at half of the fitted maximal effect.

Row | SMILES | activity change, negative = inhibition | Potency
1 | CCc1cccc(C)c1NC(=O)COC(=O)CNC(=O)c1cccs1 | -1.2% | –
2 | CCCCNC(=O)c1ccc2c(c1)NC(=O)C(C(C)C)N2 (stereo unspecified) | -8.77% | –
3 | CCCN(CCC)CCCNC(=O)Cn1ncc2c3ccccc3n(Cc3ccccc3)c2c1=O | -2.18% | –
4 | O=C(NCc1ccco1)c1ccc([N+](=O)[O-])cc1Cl | -30.4% | –
5 | CCC(c1nnnn1Cc1ccco1)N(Cc1cc2cc(OC)ccc2[nH]c1=O)C1CCCCC1 (stereo unspecified) | – | 12.6 µM (active)
6 | Cc1cc(C)c2oc(C(=O)Nc3ccc(S(=O)(=O)N(C)c4ccccc4)cc3)cc(=O)c2c1 | 14.3% | –
7 | CCN(CCCNC(=O)c1cc(Nc2ccc(OC)cc2)nc2ccccc12)c1cccc(C)c1 | -0.0604% | –
8 | Cc1ccc(C)c(Nc2nnc(-c3ccc(C)c(S(=O)(=O)N4CCCCC4)c3)c3ccccc23)c1 | 4.43% | –
9 | O=C(CCNS(=O)(=O)c1ccccc1C(F)(F)F)NCc1ccc2c(c1)OCO2 | -10.5% | –
10 | CC1(C)CC(=O)C/C(=N\NC(=O)c2cccs2)C1 | -31.1% | –
11 | Cc1ccc(-c2nnc(Nc3cccc(Br)c3)c3ccccc23)cc1S(=O)(=O)NCC1CCCO1 (stereo unspecified) | -1.37% | –
12 | Cc1ccc(-n2nc(C)c(/C=N/NC(=O)c3cccs3)c2Cl)cc1 | -6.16% | –
13 | CCCn1c(=N)n(CC(O)COc2ccccc2OC)c2ccccc21 (stereo unspecified) | 4.68% | –
14 | CCc1nnc(SCc2nc(-c3cccc(C)c3)oc2C)c2cc3sc(C)cc3n12 | 20.7% | –
15 | COc1ccc(NC(=O)Cn2c(=O)n(CCC(C)C)c(=O)c3cccnc32)cc1Cl | 4.25% | –
16 | COc1ccc2oc(=N)c(C(=O)Nc3ccc(Br)cc3)cc2c1 | 3.72% | –
17 | Cc1cccnc1NC(=O)CSc1nnc(COc2ccc(C(C)C)cc2)n1C | 16.3% | –
18 | COc1ccc(CCN2C(=O)C3CC=C(C)CC3C2=O)cc1OC (stereo unspecified) | -4.3% | –
19 | Cc1cc(-c2ccc(C)c(S(=O)(=O)N3c4ccccc4CC3C)c2)on1 (stereo unspecified) | 11.2% | –
20 | O=C(CN1CCN(c2ccc(Cl)cc2)CC1)c1ccccc1 | – | 17.8 µM (active)
21 | C/C=C\C=C\C(=O)N1CC2(CC(c3cccc(NC(=O)/C(C)=C\C)c3)=NO2)C[C@H]1C(N)=O (stereo partly specified) | – | 7.94 µM (active)
22 | O=C(CSc1nccn1-c1ccc(F)cc1)Nc1cccc2ccccc12 | -0.677% | –
23 | CCCCSc1ncnc2c1sc1nc(N3CCOCC3)c3c(c12)CCCC3 | 5.26% | –
24 | COc1ccc(Cc2nc3ccc(C(=O)NCc4ccc(OC)cc4OC)cc3o2)cc1 | -3.16% | –
25 | CN(C)[C@@H]1C(=O)C(C(N)=O)=C(O)[C@@]2(O)C(=O)C3=C(O)c4c(O)ccc(Cl)c4[C@@H](O)[C@H]3C[C@@H]12 | – | 39.8 µM (active)
26 | CNC(=O)C1CCN(S(=O)(=O)c2c(C)noc2/C=C/c2cccc(C)c2)CC1 | -13.8% | –

Row | SMILES | activity change, negative = inhibition | Potency
27 | Cc1nnc(NC(=O)/C=C/c2ccco2)s1 | – | 22.4 µM (active)
28 | Cc1cccc(N(C)C(=O)CS(=O)(=O)c2cccc3nsnc23)c1 | 5.42% | –
29 | CCOC(=O)c1ccccc1NC(=O)CC1Nc2ccccc2NC1=O (stereo unspecified) | – | 39.8 µM (active)
30 | CC(OC(=O)c1ccc2ccccc2n1)C(=O)c1ccccc1 (stereo unspecified) | -3.31% [at 57.1 µM] | –
31 | Cc1ccc(-c2csc(NC3OC(=O)c4ccccc43)n2)cc1 (stereo unspecified) | – | 28.2 µM (active)
32 | COc1ccc(Br)cc1CNC(=O)c1cc(=O)[nH]c2ccc(S(=O)(=O)N3CCCC3)cc12 | -2.46% | –
33 | CC(=O)n1c(C=Nc2ccccc2)c(O)c2ccccc21 | -12.4% | –
34 | COC(=O)C1=C(C)N(C)C(C)=C(C(=O)OC)C1c1cccc(Br)c1 | -9.83% | –
35 | CN(Cc1ccccc1)c1ncnc2onc(-c3ccc(F)cc3)c12 | 1.52% | –
36 | COc1ccc(-c2nc(SCC(=O)N3CCCC3)n[nH]2)cc1 | 8.14% | –
37 | COc1ccccc1NC(=O)CCN1CCN(c2ccc(Cl)cc2)CC1 | -16.8% | –
38 | Cc1ccc(C(=O)N2c3ncnn3C3(CCCCC3)[C@@H]3CCCC[C@@H]32)cc1 | -0.658% | –
39 | COc1ccc2c(c1OC)C(=O)OC2Nc1nc(-c2ccccc2)cs1 (stereo unspecified) | – | 3.16 µM (active)
40 | O=C(Nc1ccc2oc(-c3ccc(O)c(Br)c3)nc2c1)c1cc2ccccc2o1 | -0.0022% | –
41 | O=[N+]([O-])c1ccccc1NCc1ccc(Cl)cc1 | -16.6% | –
42 | CCCS(=O)(=O)c1ncc(Cl)c(C(=O)Nc2scc(-c3ccccc3)c2C(=O)OCC)n1 | – | 2 µM (active)
43 | CCOC(=O)c1ccc(N2C(=O)c3n[nH]c(C)c3C2c2ccc(O)c(OC)c2)cc1 (stereo unspecified) | – | 11.2 µM (active)
44 | Cc1ccccc1-n1nc(C)c2cc(C(=O)NC3CC3)sc21 | -24.8% | –
45 | Cc1cc(NS(=O)(=O)c2ccc3oc(=O)c4ncn(C)c4c3c2)ccc1Br | 1.12% | –
46 | COc1ccc(CCNC(=O)C(=O)NCC(c2ccco2)S(=O)(=O)c2cccs2)cc1OC (stereo unspecified) | – | 3.55 µM (active)
47 | O=C(O)CCCC(=O)N1N=C(c2ccco2)CC1c1ccco1 (stereo unspecified) | -32.6% | –
48 | COC(=O)Cc1ccc(NC(=S)NCc2ccco2)cc1 | -28.3% | –
49 | Cc1cccc(OCC(=O)N(Cc2ccc(C(C)C)cc2)Cc2ccco2)c1C | 15% | –
50 | O=C(O)CN(Cc1ccco1)S(=O)(=O)c1ccccc1 | -3.68% [at 11.4 µM] | –
51 | CN(Cc1ccccc1)c1ccc(-c2nc(-c3ccccc3)no2)cc1[N+](=O)[O-] | 2.45% | –
